Hits are enriched below; roughly 1.2% of the tested compounds scored in any of these assays.
NPR2 activator: GC-B (human) receptor activation; HEK293-GC-B cells, CNP EC30, cGMP TR-FRET; 0% at EC30 CNP, 100% saturating CNP; hit rate 0.11% among 370,000; activation, % at 10 µM;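 active means activation at 10 µM reaching about 35% in either raw or pattern-adjusted values, limit read from the data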
bovine MsrA act: activates bovine MsrA enzyme. purified bovine MsrA, absorbance read-out. activation, % at 10.6 µM. hit rate 0.3% among 360,000; in the data active means activation above about 7.5%
MsrA inhibitor: inhibitors of bovine MsrA | hit rate 0.75% among 360,000 | purified bovine MsrA, absorbance read-out | inhibition, % at 15.5 µM; in the data active means inhibition above about 4.5%
NPR1 activator: GC-A (human) enzyme activation. HEK293 GC-A cells, cGMP TR-FRET, EC30 ANP; 0% at EC30 ANP, 100% saturating ANP. activation, % at 10 µM. hit rate 0.14% among 370,000; in the data active means activation above about 40%
Hits are given with their value.

For COc1ccc(COc2cc(-c3cccc(OC)c3)nc3ccc(NC(=O)c4ccc(Cl)cc4)cc23)cc1 the results were NPR2 activator inactive, bovine MsrA act inactive, MsrA inhibitor inactive and NPR1 activator inactive.
`Cc1cc(C(=O)N/N=C/C=C/c2ccc3c(c2)OCO3)n[nH]1` gave NPR2 activator inactive, bovine MsrA act inactive, MsrA inhibitor 8.9 and NPR1 activator inactive.
Screening C[C@H]1[C@@H](OC(=O)NCc2ccccc2Cl)CC[C@@]23CCCN2C(=O)CCC[C@@H]13 returned NPR2 activator inactive and NPR1 activator inactive.
For CCN(CCCNC(=O)C1CCC(=O)N1Cc1ccc(F)cc1)c1cccc(C)c1 (configuration not stated) the results were NPR2 activator inactive, bovine MsrA act 11, MsrA inhibitor inactive and NPR1 activator inactive.
Screening CCn1cnc2c1c(=O)n(Cc1ccc(C(=O)OC)cc1)c(=O)n2Cc1ccccc1 returned NPR2 activator 35, bovine MsrA act inactive, MsrA inhibitor inactive and NPR1 activator inactive.
Screening COC(=O)[C@]12C[C@H](CC(=O)N3CCOCC3)C(=O)N(Cc3cccc4ccccc34)C1=C[C@H](C1CCCC1)O[C@@H]2C returned NPR2 activator inactive and NPR1 activator inactive.
For Cc1nc2ccc(NC(=O)c3c(Cl)cccc3Cl)cc2c(=O)[nH]1 the results were NPR2 activator inactive and NPR1 activator inactive.
N#CCCN1CCN(C(=S)c2ccc(-c3ccc(Cl)c(Cl)c3)o2)CC1 was read as NPR2 activator 61, bovine MsrA act inactive, MsrA inhibitor inactive and NPR1 activator inactive.
COc1ccc(N2CCN(CCNS(=O)(=O)c3c(C(C)C)cc(C(C)C)cc3C(C)C)CC2)cc1 was read as NPR2 activator inactive and NPR1 activator inactive.
Screening CC1CCC2(CC1)CCN(CCCOC(=O)Nc1cccc(F)c1)C2=O (configuration not stated) returned NPR2 activator inactive and NPR1 activator inactive.
Screening COc1cc(/C=C/C(=O)Nc2cccc(S(=O)(=O)N3CCOCC3)c2)ccc1OCC#N returned NPR2 activator inactive, bovine MsrA act inactive, MsrA inhibitor inactive and NPR1 activator inactive.
`O=C(CCc1[nH]c2ccccc2c1Sc1ccccc1)NCCO` gave NPR2 activator inactive, bovine MsrA act inactive, MsrA inhibitor inactive and NPR1 activator 43.
Screening CCOC(=O)/C(C#N)=C/Nc1ccccc1NS(=O)(=O)c1ccc(C)c(C)c1 returned NPR2 activator inactive, bovine MsrA act inactive, MsrA inhibitor inactive and NPR1 activator inactive.
For CC(N=Cc1c(O)c2ccccc2oc1=O)C(=O)O (configuration not stated) the results were NPR2 activator inactive, bovine MsrA act inactive, MsrA inhibitor inactive and NPR1 activator inactive.
For CCC(C)n1nnc2c(=O)oc3ccccc3c21 (configuration not stated) the results were NPR2 activator inactive, bovine MsrA act inactive and NPR1 activator inactive.
O=[N+]([O-])c1cncc2[nH]cnc12 was read as NPR2 activator inactive and NPR1 activator inactive.
Screening C/C(Cl)=C\Cn1c(Nc2ccccc2)nc2c1c(=O)n(C)c(=O)n2C returned NPR2 activator 55, bovine MsrA act inactive, MsrA inhibitor inactive and NPR1 activator 62.
`CC(CN(C)Cc1ccccc1)OC(=O)c1ccccc1F` (configuration not stated) gave NPR2 activator inactive, bovine MsrA act inactive, MsrA inhibitor inactive and NPR1 activator inactive.
O=C(NN=Cc1ccc(F)c(F)c1)c1ccc(NS(=O)(=O)c2cccs2)cc1 was read as NPR2 activator inactive, bovine MsrA act inactive, MsrA inhibitor inactive and NPR1 activator inactive.
CCOC(=O)CSc1nc2c(sc3ccc([N+](=O)[O-])cc32)c(=O)n1Cc1ccco1 was read as NPR2 activator 50, bovine MsrA act inactive, MsrA inhibitor inactive and NPR1 activator 48.
For COc1cc2cc(C(=O)Nc3ccc4c(c3)OCCO4)[nH]c2cc1OC the results were NPR2 activator inactive, bovine MsrA act inactive, MsrA inhibitor 4.6 and NPR1 activator inactive.
Screening CCCNC(=O)N1CC[C@H]2[C@@H]1c1cc(-c3ccc(F)cc3)ccc1N(C)[C@H]2CO returned NPR2 activator inactive and NPR1 activator inactive.
`CCOC(=O)CSc1cc(-c2ccccc2)nc2ncnn12` gave NPR2 activator 42, bovine MsrA act inactive, MsrA inhibitor inactive and NPR1 activator inactive.
For Cc1ccc(-n2nnc3c(=O)oc4ccccc4c32)cc1 the results were NPR2 activator 38.9, bovine MsrA act inactive, MsrA inhibitor inactive and NPR1 activator inactive.
Screening CCOC(=O)c1cnc(Nc2nc3ccccc3o2)nc1C returned NPR2 activator inactive, bovine MsrA act inactive, MsrA inhibitor inactive and NPR1 activator inactive.
For Oc1ccc(C2N=C(c3ccccc3)NC(c3ccccc3)=N2)cc1 the results were NPR2 activator 34, bovine MsrA act inactive, MsrA inhibitor inactive and NPR1 activator inactive.
`BrC(=C\c1ccccc1)/C=N/Nc1ccc2nncn2n1` gave NPR2 activator inactive, bovine MsrA act inactive, MsrA inhibitor 4.5 and NPR1 activator inactive.
`CCN(CC)c1ccc(/C=N/NC(=O)Nc2ccccc2)cc1` gave NPR2 activator inactive, bovine MsrA act inactive, MsrA inhibitor inactive and NPR1 activator inactive.
COC(=O)Nc1nnc(/C=C/c2ccccc2)s1 was read as NPR2 activator inactive, bovine MsrA act inactive, MsrA inhibitor inactive and NPR1 activator inactive.
Screening COc1cc(/C=C2\SC(=O)N(c3ccc(Cl)cc3)C2=O)cc([N+](=O)[O-])c1O returned NPR2 activator inactive, bovine MsrA act inactive, MsrA inhibitor 7.1 and NPR1 activator inactive.
For O=[N+]([O-])c1cc(-c2ccc(C(=S)N3CCOCC3)o2)ccc1Cl the results were NPR2 activator inactive, bovine MsrA act inactive, MsrA inhibitor inactive and NPR1 activator inactive.
C#CCNC(=O)C[C@H]1C(=O)N(Cc2ccc(OC)cc2)C2=CCCC[C@@]21C(=O)OCC was read as NPR2 activator inactive and NPR1 activator inactive.
For CC1=NN(c2nc(N)nc(/C(C#N)=C/c3ccc([N+](=O)[O-])o3)n2)C(C)(C)C1 the results were NPR2 activator 40.9, bovine MsrA act inactive, MsrA inhibitor inactive and NPR1 activator 46.1.
COC(=O)c1ccc(CSc2ncnc3c2sc2nc(N4CCOCC4)c4c(c23)CCCC4)o1 was read as NPR2 activator 61.7, bovine MsrA act inactive, MsrA inhibitor inactive and NPR1 activator 49.6.
For COC(=O)c1[nH]c2ccccc2c1NC(=O)Oc1ccccc1 the results were NPR2 activator inactive, bovine MsrA act inactive, MsrA inhibitor inactive and NPR1 activator inactive.
Screening O=C(OCc1cn(Cc2cccc(Cl)c2)nn1)N1CCOCC1 returned NPR2 activator inactive and NPR1 activator inactive.
COc1ccccc1-c1cc(C(F)(F)F)nc(S(=O)(=O)CCCC(=O)N2CCCCC2C)n1 (configuration not stated) was read as NPR2 activator inactive, bovine MsrA act inactive, MsrA inhibitor inactive and NPR1 activator 78.
`CCC(C)Nc1nc(N)c([N+](=O)[O-])c(NCCO)n1` (configuration not stated) gave NPR2 activator inactive, bovine MsrA act inactive, MsrA inhibitor inactive and NPR1 activator inactive.
